Assay results published in PubChem BioAssay (NCATS).
Inconclusive results are not listed. Values without a mark were called inactive. Calls of active or inactive are those of the source. Calls come from the whole dose curve; as a rule, active = well fitted curve in the direction sought with a large enough effect; inconclusive = small, poorly fitted or top-dose-only effect, or another doubt; inactive = no such curve, though single readings can be large; an effect the other way counts as inactive or inconclusive.

Experiment: qHTS assay to identify small molecule inhibitors of chordoma cells - UCH-1 (AID 1259355); note: nearly all actives have a fitted effect of over 55% in size; note: potency is the fitted concentration of half-maximal effect
Conditions: UCH-1 chordoma viability, CellTiter-Glo, 48 h, combination, with auranofin plus four topoisomerase inhibitors; series mostly up to 46.1 µM; activity, negative = inhibition: at the top concentration
Method in brief: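 Cells (800/well) were seeded and left overnight at 37 C, 5% CO2, then treated with drugs at 15 concentrations plus a combination mix of auranofin, camptothecin, doxorubicin, rubitecan and topotecan. Viability after 48hr was read by CellTiter-Glo luminescence.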
% is set by controls: 0 for no effect and ±100 for the full control effect.

| Structure (SMILES) | Potency | activity, negative = inhibition |
| --- | --- | --- |
| COc1ccc(CCN2CCC(Nc3nc4ccccc4n3Cc3ccc(F)cc3)CC2)cc1 | 31.6 µM (active) | – |
| CN1CCC(=C2c3ccccc3Sc3ccccc32)CC1 | – | -9.3% |
| CC(=O)c1ccc2c(c1)N(CCCN1CCC(CCO)CC1)c1ccccc1S2 | – | 3.12% [at 20.6 µM] |
| CC(=O)O[C@H]1C[C@@H]2CC[C@@H]3[C@H](CC[C@@]4(C)[C@H]3C[C@H]([N+]3(C)CCCCC3)[C@@H]4OC(C)=O)[C@@]2(C)C[C@@H]1[N+]1(C)CCCCC1 | – | 5.32% |
| COc1cc(C=C2CCC/C(=C\c3ccc(O)c(OC)c3)C2=O)ccc1O | 31.6 µM (active) | – |
| COc1cc2c(cc1OC)C(C(C(=O)N(CCc1ccc(OC)c(OC)c1OC)CCc1ccc(OC)c(OC)c1OC)c1ccccc1)=NCC2 (configuration not stated) | – | -18.1% |
| C/C=C/c1ccc(OC)cc1 | – | 6.15% |
| C1CCc2nnnn2CC1 | – | -13.1% |
| CCOC(=O)COc1ccc2c(C)c(CCN(CC)CC)c(=O)oc2c1Cl | – | -9.92% |
| O=C1CCC(c2ccc(-n3ccnc3)cc2)=NN1 | – | 9.09% |
| C[N+]1(CCCCC[N+]2(C)CCCC2)CCCC1 | – | -1.71% |
| c1ccc(CNCCNCc2ccccc2)cc1 | – | -16.5% |
| CN=C(NC#N)NCCSCc1csc(N=C(N)N)n1 | – | -11.9% |
| O=C(OCCOCCO)c1ccccc1Nc1cccc(C(F)(F)F)c1 | – | -1.23% [at 20.6 µM] |
| NC(CO)(CO)CO | – | -23% |
| CCCCN1CCCC1C(=O)Nc1c(C)cc(C)cc1C (configuration not stated) | – | -15.6% |
| CCOC(=O)c1cccc(N)c1 | – | -28.4% |
| CC(C)COC(=O)OCN1C(=O)CN(CCN2CC(=O)N(COC(=O)OCC(C)C)C(=O)C2)CC1=O | – | -12.1% |
| CCN1CCCC1=O | – | -27% |
| Cc1cc(N)c2cc(NC(=O)Nc3ccc4nc(C)cc(N)c4c3)ccc2n1 | – | -16.4% |
| CCCCCC=CCC=CCCCCCCCC(=O)OCC | – | 0.739% |
| Oc1c(Cl)cc(Cl)cc1Sc1cc(Cl)cc(Cl)c1O | – | -33.6% |
| CCOC(=O)[C@H](CCc1ccccc1)N[C@@H](C)C(=O)N1Cc2ccccc2C[C@H]1C(=O)O | – | -26.8% |
| C[C@]12C=CC(=O)C=C1CC[C@@H]1[C@@H]2[C@@H](O)C[C@@]2(C)[C@H]1CC[C@]2(O)C(=O)CO | – | -29.7% |
| CCCCCCC[N+](CC)(CC)CCCCc1ccc(Cl)cc1 | – | -14.2% [at 20.6 µM] |
| Cc1ccc(O)c2ncccc12 | – | -8.58% |
| CC(=O)N/N=C/c1ccc([N+](=O)[O-])o1 | – | -9.11% |

Experiment: qHTS assay to identify small molecule inhibitors of chordoma cells - UCH-2 (AID 1259356)
Conditions: UCH-2 chordoma viability, CellTiter-Glo ATP luminescence, 48 h; series mostly up to 46.1 µM; activity change, negative = inhibition: at the top concentration

| Structure (SMILES) | activity change, negative = inhibition |
| --- | --- |
| CN1CCC(=C2c3ccccc3Sc3ccccc32)CC1 | 6.27% |
| CC(C)(Oc1ccc(Cl)cc1)C(=O)O | 0.684% |
| O=C(CCCN1CCC(O)(c2ccc(Br)cc2)CC1)c1ccc(F)cc1 | 6.88% [at 20.6 µM] |
| CC(=O)O[C@H]1C[C@@H]2CC[C@@H]3[C@H](CC[C@@]4(C)[C@H]3C[C@H]([N+]3(C)CCCCC3)[C@@H]4OC(C)=O)[C@@]2(C)C[C@@H]1[N+]1(C)CCCCC1 | 0% |
| COc1cc(C=C2CCC/C(=C\c3ccc(O)c(OC)c3)C2=O)ccc1O | -15.2% |
| COc1cc2c(cc1OC)C(C(C(=O)N(CCc1ccc(OC)c(OC)c1OC)CCc1ccc(OC)c(OC)c1OC)c1ccccc1)=NCC2 (configuration not stated) | 6.66% |
| CCCCOc1ccc(OCCCN2CCOCC2)cc1 | 0.329% [at 20.6 µM] |
| C/C=C/c1ccc(OC)cc1 | 15.3% |
| N[C@H](Cc1c[nH]c2ccccc12)C(=O)O | -2.3% |
| C1CCc2nnnn2CC1 | -5.01% |
| NC(=O)C(=O)N/N=C/c1ccc([N+](=O)[O-])o1 | -10.3% |
| CC(=O)OCC(=O)[C@@]12OC(C)(C)O[C@@H]1C[C@H]1[C@@H]3C[C@H](F)C4=CC(=O)C=C[C@]4(C)[C@@]3(F)[C@@H](O)C[C@@]12C | 8.7% [at 20.6 µM] |
| COC(=O)[C@H]1[C@H]2C[C@H]3c4[nH]c5ccccc5c4CCN3C[C@H]2CC[C@@H]1O | 8.04% |
| O=C1CCC(c2ccc(-n3ccnc3)cc2)=NN1 | 5.35% |
| C[N+]1(CCCCC[N+]2(C)CCCC2)CCCC1 | 1.73% |
| c1ccc(CNCCNCc2ccccc2)cc1 | 8.29% |
| CN=C(NC#N)NCCSCc1csc(N=C(N)N)n1 | 4.11% |
| O=C(OCCOCCO)c1ccccc1Nc1cccc(C(F)(F)F)c1 | 0.463% [at 20.6 µM] |
| NC(CO)(CO)CO | -2.12% |
| CCCCN1CCCC1C(=O)Nc1c(C)cc(C)cc1C (configuration not stated) | 2.37% |
| OC[C@@H](O)[C@@H](O[C@@H]1O[C@H](CO)[C@H](O)[C@H](O)[C@H]1O)[C@H](O)[C@@H](O)CO | 7.51% |
| CC(C)COC(=O)OCN1C(=O)CN(CCN2CC(=O)N(COC(=O)OCC(C)C)C(=O)C2)CC1=O | 2.86% |
| CCN1CCCC1=O | 3.89% |
| O=C1[C@H]2CCCC[C@H]2C(=O)N1CCCCN1CCN(c2nsc3ccccc23)CC1 | 0% |
| Cc1cc(N)c2cc(NC(=O)Nc3ccc4nc(C)cc(N)c4c3)ccc2n1 | -0.375% |
| CCCCCC=CCC=CCCCCCCCC(=O)OCC | 0.615% |
| Oc1c(Cl)cc(Cl)cc1Sc1cc(Cl)cc(Cl)c1O | 4.43% |
| CCOC(=O)[C@H](CCc1ccccc1)N[C@@H](C)C(=O)N1Cc2ccccc2C[C@H]1C(=O)O | 12.2% |
| C[C@]12C=CC(=O)C=C1CC[C@@H]1[C@@H]2[C@@H](O)C[C@@]2(C)[C@H]1CC[C@]2(O)C(=O)CO | 2.88% |
| Cc1ccc(O)c2ncccc12 | 10.1% |
